# Whole data set: some 33,000 sequences, median “E-score (-0.5 to 0.5)” near -0.021, cut for the highest 2% near 0.32. What follows is part of a selection rich in the highest values, with near analogues and random picks from the rest.
# Target: T1, Zap1 (UniProt P47043)
# T1 sequence: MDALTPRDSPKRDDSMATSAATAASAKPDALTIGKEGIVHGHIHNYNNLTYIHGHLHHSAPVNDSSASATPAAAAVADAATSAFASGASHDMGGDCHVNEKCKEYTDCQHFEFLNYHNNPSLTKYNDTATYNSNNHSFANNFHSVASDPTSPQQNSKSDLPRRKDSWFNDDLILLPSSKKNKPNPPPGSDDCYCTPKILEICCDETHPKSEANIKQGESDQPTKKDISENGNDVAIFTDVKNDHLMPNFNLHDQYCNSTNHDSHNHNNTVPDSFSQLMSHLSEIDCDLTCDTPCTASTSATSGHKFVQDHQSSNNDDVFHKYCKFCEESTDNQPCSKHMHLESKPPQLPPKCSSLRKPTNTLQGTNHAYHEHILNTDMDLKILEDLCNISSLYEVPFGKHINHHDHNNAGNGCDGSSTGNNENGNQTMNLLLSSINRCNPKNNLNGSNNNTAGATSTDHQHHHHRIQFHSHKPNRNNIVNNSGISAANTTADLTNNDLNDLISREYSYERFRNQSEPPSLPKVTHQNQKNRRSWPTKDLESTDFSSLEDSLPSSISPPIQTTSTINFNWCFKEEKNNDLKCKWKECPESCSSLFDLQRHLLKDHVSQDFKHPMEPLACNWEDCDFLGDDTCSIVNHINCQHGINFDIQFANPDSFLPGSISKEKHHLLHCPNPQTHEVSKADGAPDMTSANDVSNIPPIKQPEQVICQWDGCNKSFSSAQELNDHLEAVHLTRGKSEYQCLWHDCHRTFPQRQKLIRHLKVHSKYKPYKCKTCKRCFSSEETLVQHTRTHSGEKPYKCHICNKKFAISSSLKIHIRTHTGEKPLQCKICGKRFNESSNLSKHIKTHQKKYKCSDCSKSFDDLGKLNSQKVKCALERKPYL
# Assay: PBM E-score (8-mer binding enrichment) (E-score (-0.5 to 0.5)); higher = stronger / more preferred TF binding
# Conditions: protein concentration: 200 nM; construct: GST-full length
# Summary of the method: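 Yeast transcription factors, full-length or as DNA-binding domains, were expressed with a GST tag using PURExpress in vitro transcription/translation. At about 100-200 nM they were applied to universal all-10-mer Agilent arrays, double-stranded by primer extension on fresh or once-stripped slides. Fluorescent anti-GST detected bound protein, and masliner normalised the scans. E-scores for ungapped eight-base words, pooled with reverse complements, came from the Universal PBM Analysis Suite.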
row,Sequence,PBM E-score
1,CCACCTGA,0.0282
2,ATTAACCC,0.334
3,GCGGTACC,0.418
4,GGTTTACA,0.17
5,AAGAGGGA,-0.199
6,AGCGGTTC,0.164
7,AAGTATGT,-0.00136
8,CAGACAGG,-0.0636
9,ACACCCCA,0.0819
10,CTGGGTAA,0.185
11,TGACACCA,-0.0107
12,CCCCCAAA,-0.22
13,CAGTAACG,0.0273
14,ACCTAGGA,0.159
15,CACCCTTC,0.135
16,CTTAGAGA,-0.0526
17,AGTCTTAG,-0.182
18,CTTCTCCC,-0.213
19,CGTTACAC,0.0157
20,CTACCTAG,0.104
21,CAAGGCGC,-0.141
22,AACGGCGA,0.0503
23,AGCTCTTG,-0.246
24,CGGTTAAG,0.289

row,Sequence,PBM E-score
1,GGGTAACA,0.334
2,GGGTGACC,0.385
3,CAGGGTTC,0.214
4,ACCCCTCA,0.267
5,GCAGGGAA,-0.0199
6,ACTACCCA,0.291
7,AGCGTACT,-0.127
8,CGCTACGA,-0.0679
9,AGTTAGTA,-0.00813
10,TAGGTTCA,0.175
11,CCACCCAA,-0.0177
12,GATTAACC,0.173
13,ACCCGGTC,-0.0272
14,CACCGCGG,0.176
15,AACGTTGC,-0.161
16,CGGGCTCA,-0.323
17,ATGGAGCC,-0.222
18,TTAGAGAA,-0.0471
19,GCGACACC,0.0184
20,ATACCTCG,0.338
21,AACCCAAA,0.35
22,AGAGTAAG,0.0042
23,CCCCATAG,0.201
24,CGGTACCG,0.38

row,Sequence,PBM E-score
1,CGGGTTAG,0.0706
2,ATCTCACC,-0.0161
3,GGATACCA,0.17
4,ACCATTTG,0.221
5,GCATCTTA,-0.0867
6,CTACCCTA,0.291
7,AAACCCGA,0.264
8,AAAAGGTA,0.405
9,AGGGGTCC,0.0654
10,AAGCATAA,0.0593
11,CAGTGCAA,-0.0222
12,CGAGGTCC,0.0996
13,CTTTGCGC,-0.0424
14,CCTTATAC,0.0827
15,GACCCTAC,0.311
16,AGGGTCGG,0.126
17,ACTCGTGG,0.0689
18,ACTGGGAG,-0.25
19,CCACAACA,0.109
20,ACCCTACT,0.329
21,GGCACGTA,-0.273
22,CGTCGAGC,-0.244
23,GGCCTCGA,0.00761
24,CAGGTACA,0.101

row,Sequence,PBM E-score
1,CCGGTACG,-0.136
2,ACAGTAGG,-0.209
3,GGTTTGTA,0.119
4,CTGGTTAC,0.412
5,AGATCGCA,-0.127
6,GATCAACC,-0.0383
7,ACCTACTA,0.113
8,AACCCGGA,0.332
9,ATTAACCA,0.246
10,AGATACCG,0.0651
11,AGACAATA,0.0476
12,GTAACCAC,0.431
13,AGTAACCC,0.443
14,GGCCTCTA,0.0229
15,ACCTGAAT,0.136
16,AAGTTGAT,-0.14
17,CCGTTATA,0.103
18,ACAAAGGG,0.0567
19,AACCTCGA,0.367
20,AACGGTCA,0.324
21,ACAACCAC,0.361
22,ACCTTAAG,0.269
